# ± gives the standard deviation of the averaged measurements.
# Columns and labels:
# Experiment in all cases: promoter activity interaction Z-score (Lux/OD deviation from empty-vector control); higher = stronger promoter induction by the compound
# [1] = test system: E. coli BW25113 acrABp lux reporter
# How it was run: (§1)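 Reporter strains of E. coli BW25113 grew at 37°C in 40 µl LB Lennox in 384-well plates. Readings of OD600 and luminescence were taken every 30 min over 12 h, integrated over 0–8 h (wild type) or 1–9 h (deletion strains), and wells below 10% of the median growth value were excluded. Scores are Z-transformed residuals of growth-normalised luminescence from a fit against a control.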
# [2] = test system: E. coli BW25113 marRABp lux reporter
# How it was run: as §1
# [3] = test system: E. coli BW25113 micFp lux reporter
# How it was run: as §1
# [4] = test system: E. coli BW25113 ompFp lux reporter
# How it was run: as §1
# [5] = test system: E. coli BW25113 robp lux reporter
# How it was run: as §1
# [6] = test system: E. coli BW25113 soxSp lux reporter
# How it was run: as §1
# [7] = test system: E. coli BW25113 tolCp lux reporter
# How it was run: as §1
# [8] = 3.2 µg/ml, genetic background: wild type
# [9] = 3.2 µg/ml, genetic background: ΔmarA
# [10] = 3.2 µg/ml, genetic background: Δrob
# [11] = 3.2 µg/ml, genetic background: ΔsoxS
# [12] = 6.3 µg/ml, genetic background: wild type
# [13] = 6.3 µg/ml, genetic background: ΔmarA
# [14] = 6.3 µg/ml, genetic background: Δrob
# [15] = 6.3 µg/ml, genetic background: ΔsoxS
# [16] = 12.7 µg/ml, genetic background: wild type
# [17] = 12.7 µg/ml, genetic background: ΔmarA
# [18] = 12.7 µg/ml, genetic background: Δrob
# [19] = 12.7 µg/ml, genetic background: ΔsoxS
# [20] = 25.3 µg/ml, genetic background: wild type
# [21] = 25.3 µg/ml, genetic background: ΔmarA
# [22] = 25.3 µg/ml, genetic background: Δrob
# [23] = 25.3 µg/ml, genetic background: ΔsoxS
smiles,measurement,setting,value
Cc1cc(NS(=O)(=O)c2ccc(N)cc2)no1 [Sulfamethoxazole],promoter activity interaction Z-score,[1]; [8],-0.0765 ± 0.27
same,promoter activity interaction Z-score,[1]; [9],0.689 ± 0.77
same,promoter activity interaction Z-score,[1]; [10],-0.221 ± 0.15
same,promoter activity interaction Z-score,[1]; [11],-0.171 ± 0.12
same,promoter activity interaction Z-score,[1]; [12],-0.0766 ± 0.0099
same,promoter activity interaction Z-score,[1]; [13],0.146 ± 0.35
same,promoter activity interaction Z-score,[1]; [14],-0.0332 ± 0.079
same,promoter activity interaction Z-score,[1]; [15],-0.186 ± 0.085
same,promoter activity interaction Z-score,[1]; [16],0.0229 ± 0.067
same,promoter activity interaction Z-score,[1]; [17],0.358 ± 0.25
same,promoter activity interaction Z-score,[1]; [18],0.21 ± 0.21
same,promoter activity interaction Z-score,[1]; [19],0.0418 ± 0.11
same,promoter activity interaction Z-score,[1]; [20],0.696 ± 0.24
same,promoter activity interaction Z-score,[1]; [21],2.36 ± 1.9
same,promoter activity interaction Z-score,[1]; [22],1.91 ± 0.82
same,promoter activity interaction Z-score,[1]; [23],1.07 ± 0.6
same,promoter activity interaction Z-score,[2]; [8],0.00674 ± 0.34
same,promoter activity interaction Z-score,[2]; [9],0.0321 ± 0.081
same,promoter activity interaction Z-score,[2]; [10],0.113 ± 0.29
same,promoter activity interaction Z-score,[2]; [11],-0.135 ± 0.18
same,promoter activity interaction Z-score,[2]; [12],0.078 ± 0.084
same,promoter activity interaction Z-score,[2]; [13],0.138 ± 0.34
same,promoter activity interaction Z-score,[2]; [14],0.302 ± 0.037
same,promoter activity interaction Z-score,[2]; [15],0.0733 ± 0.34
same,promoter activity interaction Z-score,[2]; [16],0.411 ± 0.27
same,promoter activity interaction Z-score,[2]; [17],0.542 ± 0.015
same,promoter activity interaction Z-score,[2]; [18],0.6901 ± 0.0031
same,promoter activity interaction Z-score,[2]; [19],0.275 ± 0.14
same,promoter activity interaction Z-score,[2]; [20],0.782 ± 0.098
same,promoter activity interaction Z-score,[2]; [21],1.15 ± 0.06
same,promoter activity interaction Z-score,[2]; [22],1.2 ± 0.13
same,promoter activity interaction Z-score,[2]; [23],1.31 ± 0.61
same,promoter activity interaction Z-score,[3]; [8],0.243 ± 0.46
same,promoter activity interaction Z-score,[3]; [9],-0.0615 ± 0.078
same,promoter activity interaction Z-score,[3]; [10],0.056 ± 0.14
same,promoter activity interaction Z-score,[3]; [11],-0.0348 ± 0.3
same,promoter activity interaction Z-score,[3]; [12],0.103 ± 0.45
same,promoter activity interaction Z-score,[3]; [13],-0.116 ± 0.015
same,promoter activity interaction Z-score,[3]; [14],0.146 ± 0.091
same,promoter activity interaction Z-score,[3]; [15],0.0657 ± 0.36
same,promoter activity interaction Z-score,[3]; [16],0.21 ± 0.55
same,promoter activity interaction Z-score,[3]; [17],0.0105 ± 0.057
same,promoter activity interaction Z-score,[3]; [18],0.372 ± 0.13
same,promoter activity interaction Z-score,[3]; [19],0.279 ± 0.24
same,promoter activity interaction Z-score,[3]; [20],0.861 ± 0.2
same,promoter activity interaction Z-score,[3]; [21],-0.421 ± 0.013
same,promoter activity interaction Z-score,[3]; [22],0.736 ± 0.28
same,promoter activity interaction Z-score,[3]; [23],0.648 ± 0.11
same,promoter activity interaction Z-score,[4]; [8],1.17 ± 0.96
same,promoter activity interaction Z-score,[4]; [9],0.735 ± 0.72
same,promoter activity interaction Z-score,[4]; [10],0.192 ± 0.73
same,promoter activity interaction Z-score,[4]; [11],0.202 ± 0.47
same,promoter activity interaction Z-score,[4]; [12],0.748 ± 0.53
same,promoter activity interaction Z-score,[4]; [13],0.504 ± 0.34
same,promoter activity interaction Z-score,[4]; [14],0.735 ± 0.12
same,promoter activity interaction Z-score,[4]; [15],0.441 ± 0.62
same,promoter activity interaction Z-score,[4]; [16],1.51 ± 1.2
same,promoter activity interaction Z-score,[4]; [17],1.32 ± 0.24
same,promoter activity interaction Z-score,[4]; [18],1.71 ± 0.49
same,promoter activity interaction Z-score,[4]; [19],1.17 ± 0.39
same,promoter activity interaction Z-score,[4]; [20],2.06 ± 0.7
same,promoter activity interaction Z-score,[4]; [21],2.26 ± 0.076
same,promoter activity interaction Z-score,[4]; [22],3.31 ± 1.6
same,promoter activity interaction Z-score,[4]; [23],1.97 ± 1.8
same,promoter activity interaction Z-score,[5]; [8],0.934 ± 0.15
same,promoter activity interaction Z-score,[5]; [9],0.341 ± 0.082
same,promoter activity interaction Z-score,[5]; [10],0.297 ± 1.1
same,promoter activity interaction Z-score,[5]; [11],-0.129 ± 0.16
same,promoter activity interaction Z-score,[5]; [12],0.764 ± 0.4
same,promoter activity interaction Z-score,[5]; [13],0.234 ± 0.17
same,promoter activity interaction Z-score,[5]; [14],0.557 ± 0.64
same,promoter activity interaction Z-score,[5]; [15],0.243 ± 0.13
same,promoter activity interaction Z-score,[5]; [16],1.5 ± 0.42
same,promoter activity interaction Z-score,[5]; [17],1.47 ± 0.23
same,promoter activity interaction Z-score,[5]; [18],0.701 ± 0.021
same,promoter activity interaction Z-score,[5]; [19],0.407 ± 1.1
same,promoter activity interaction Z-score,[5]; [20],3.24 ± 0.095
same,promoter activity interaction Z-score,[5]; [21],0.76 ± 0.27
same,promoter activity interaction Z-score,[5]; [22],3.24 ± 0.084
same,promoter activity interaction Z-score,[5]; [23],3.15 ± 1.5
same,promoter activity interaction Z-score,[6]; [8],-0.125 ± 0.029
same,promoter activity interaction Z-score,[6]; [9],-0.2505 ± 0.00087
same,promoter activity interaction Z-score,[6]; [10],-0.453 ± 0.05
same,promoter activity interaction Z-score,[6]; [11],-0.491 ± 0.32
same,promoter activity interaction Z-score,[6]; [12],-0.197 ± 0.018
same,promoter activity interaction Z-score,[6]; [13],-0.00904 ± 0.067
same,promoter activity interaction Z-score,[6]; [14],-0.169 ± 0.057
same,promoter activity interaction Z-score,[6]; [15],-0.482 ± 0.4
same,promoter activity interaction Z-score,[6]; [16],-0.385 ± 0.017
same,promoter activity interaction Z-score,[6]; [17],-0.102 ± 0.16
same,promoter activity interaction Z-score,[6]; [18],-0.194 ± 0.12
same,promoter activity interaction Z-score,[6]; [19],-0.0885 ± 0.49
same,promoter activity interaction Z-score,[6]; [20],-0.318 ± 0.11
same,promoter activity interaction Z-score,[6]; [21],-0.113 ± 0.15
same,promoter activity interaction Z-score,[6]; [22],-0.388 ± 0.03
same,promoter activity interaction Z-score,[6]; [23],-0.495 ± 0.81
same,promoter activity interaction Z-score,[7]; [8],1.21 ± 0.56
same,promoter activity interaction Z-score,[7]; [9],-0.16 ± 0.5
same,promoter activity interaction Z-score,[7]; [10],-0.33 ± 1
same,promoter activity interaction Z-score,[7]; [11],-0.705 ± 0.53
same,promoter activity interaction Z-score,[7]; [12],-0.676 ± 0.91
same,promoter activity interaction Z-score,[7]; [13],1.17 ± 0.5
same,promoter activity interaction Z-score,[7]; [14],0.87 ± 0.48
same,promoter activity interaction Z-score,[7]; [15],-0.0792 ± 0.033
same,promoter activity interaction Z-score,[7]; [16],-0.0116 ± 0.8
same,promoter activity interaction Z-score,[7]; [17],0.0751 ± 0.68
same,promoter activity interaction Z-score,[7]; [18],0.998 ± 0.39
same,promoter activity interaction Z-score,[7]; [19],0.466 ± 1
same,promoter activity interaction Z-score,[7]; [20],1.95 ± 0.023
same,promoter activity interaction Z-score,[7]; [21],0.663 ± 1.2
same,promoter activity interaction Z-score,[7]; [22],0.663 ± 0.22
same,promoter activity interaction Z-score,[7]; [23],1.64 ± 0.21

# From the supplement of paper PMC12282887
